About 79,000 compounds went through this panel and 15% of them were active in at least one assay; those are over-represented in the sample as a whole. Values without a mark were called inactive. Calls of active or inactive are those of the source. Cut-off read from the data, not from the text of the source: active = growth inhibition above about 70%; inactive = the rest. Where a SMILES comes first, the peptide text is derived from it. [ ]: non-standard residue; d: D form. The star is where a group is joined. ξ: configuration not given here. X15 = COc1ccc(C(N*)c2ccc(OC)cc2)cc1; NMeF = CN[C@@H](Cc1ccccc1)C(=O)O; NMeD = CN[C@@H](CC(=O)O)C(=O)O; NMeV = CN[C@H](C(=O)O)C(C)C; ξNMeV = CNC(C(=O)O)C(C)C; Boc = CC(C)(C)OC(=O)*; ξNMeA = CNC(C)C(=O)O; ξV = CC(C)C(N)C(=O)O
Experiment: NCI Yeast Anticancer Drug Screen. Data for the mec2-1 strain (AID 157)
Conditions: S. cerevisiae mec2-1 strain, at 50.0 µM, hits give high values
Outline: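 Using mec2-1 yeast: add compound, measure growth, express inhibition versus vehicle-treated cultures.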

SMILES	growth inhibition
CN(CC#N)CC#N	9.6%
O=C(O)C1CCC1C(=O)O (configuration not stated)	-24.1%
COc1ccc(C(NC(=O)C[C@@H](C(=O)N(C)C(C)C(=O)O)N(C)C(=O)[C@@H]2CCCN2C(=O)[C@H](C(C)C)N(C)C(=O)C(C(C)C)N(C)C(=O)[C@H](Cc2ccccc2)N(C)C(=O)C(NC(=O)OC(C)(C)C)C(C)C)c2ccc(OC)cc2)cc1 (some centres not stated) (Boc-[ξV][NMeF][ξNMeV][NMeV]P[NMeD](X15)[ξNMeA]-OH)	-23.9%
CN1C(c2ccco2)NC(=O)C12CCN(Cc1ccccc1)CC2 (configuration not stated)	7.25%
Cc1ccc(S(=O)(=O)OCC2CC=CCC2COC(=O)c2ccc([N+](=O)[O-])cc2)cc1 (configuration not stated)	-5.55%
Cc1cnc(Br)c(Br)c1	0.8%
COC(=O)/C=C(/C=C1/C(C#N)=C(N)N(c2ccc(Cl)cc2)C1(C)/C(=C/C(=O)OC)C(=O)OC)C(=O)OC (configuration not stated)	-11.4%
CCOc1ccccc1/C=C1\NC(=O)NC1=O	-35%
O=C1c2ccccc2C(=O)c2c(NCCNC(=O)C3CCCN3)ccc(NCCNC(=O)C3CCCN3)c21 (configuration not stated)	-11.7%
COc1ccc([B-]23OCC[N+]2(CNC(=O)c2ccccc2O)CCO3)cc1 (configuration not stated)	2.7%
COCC(=O)C(C(C)=O)C(c1ccc2c(c1)OCO2)C(C(C)=O)C(=O)COC (configuration not stated)	-8.25%
C=CCNC(=O)N(CCCCC(NC(C)=O)C(=O)NCc1ccccc1)Cc1ccccc1 (configuration not stated)	6.55%
CC(C)c1ccccc1OC(=O)NC1CCCCC1	20.7%
Cc1ccc(NC(=S)N2CCCCC2C)cc1C (configuration not stated)	11.7%
CC1C2c3ccccc3C(c3ccccc32)C1CN1C(CCO)COC1c1ccccc1 (configuration not stated)	8.9%
CN1CCn2c(Br)ccc2C1=O	-11.6%
CCC(C)(C)C1CCCCC1OC(C)=O (configuration not stated)	-2.6%
O=C(/C=C\c1ccc(Cl)cc1)c1ccccc1	-34.5%
O=C1C(Br)=C(Br)C(=O)C2=C1C1c3ccccc3C2c2ccccc21	98.2% (active)
NC(N)=NS(=O)(=O)c1ccc(N)cc1	23.9%
CSC1(C)C(=O)Nc2ccc(C(F)(F)F)cc21 (configuration not stated)	4.8%
O=C1OCC2Cc3ccccc3C(c3ccccc3)=C12 (configuration not stated)	-6.3%

Experiment: NCI Yeast Anticancer Drug Screen. Data for the sgs1 mgt1 strain (AID 161);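 note: 0% = growth of cultures given vehicle only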
Conditions: S. cerevisiae sgs1 mgt1 strain, at 50.0 µM, hits give high values
Outline: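 Compounds are added to genetically altered yeast, and growth is compared with cultures given vehicle alone to give percent inhibition.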

SMILES	growth inhibition
CC(C)(N=NC(C)(C)C(=O)NCCO)C(=O)NCCO	0.85%
COc1ccc(OC)c(/C=C/c2ccc(NC(=O)C(Cl)(Cl)Cl)cc2)c1	-12.2%
NC1=C(O)C(=O)C(c2ccccc2)O1 (configuration not stated)	-4.15%
O=C(O)C(=O)Cc1ccccc1	-4.85%
Br/C=C\Br	-7.45%
COc1ccc2c(c1O)-c1c(OC)c(OC)cc3c1[C@H](C2)[N+](C)(C)CC3	11.2%
Cc1ccccc1N(C(=O)C(=O)O)c1ccccc1C	8%
CC(C)(C)NC(=O)NCc1ccccc1Cl	-2.7%
c1csc(-c2nccc3ccccc23)c1	-19.2%
CC(/C=N\NC(=S)SCc1ccccc1)=N/N=C(N)N	57.2%
O=C(O)COc1cc(-c2ccccc2)nc2ccc(F)cc12	31.5%
C/C(=C/C(C)O)c1ccccc1 (configuration not stated)	-15.2%
CC1(C)N=C(N)N=C(N)N1CCCCc1ccccc1	-27.4%
ClCCCCCCCCCCl	-12.7%
COc1cccc(/C=N/N(C)c2c([N+](=O)[O-])cc(C(F)(F)F)cc2[N+](=O)[O-])c1O	-16.6%
NC(CCCOS(=O)(=O)O)Cc1ccc2ccccc2c1 (configuration not stated)	16.6%
O=C(NNC(=O)c1ccc(Cl)cc1Cl)c1ccccc1	-4.75%
O=C(OCC1OC(OCc2ccccc2)C(OC(=O)c2ccccc2)C1OC(=O)c1ccccc1)c1ccccc1 (configuration not stated)	-2.4%
CN(CC#N)CC#N	8.75%
O=C(O)C1CCC1C(=O)O (configuration not stated)	-23.5%

SMILES	growth inhibition
COc1ccc(C(NC(=O)C[C@@H](C(=O)N(C)C(C)C(=O)O)N(C)C(=O)[C@@H]2CCCN2C(=O)[C@H](C(C)C)N(C)C(=O)C(C(C)C)N(C)C(=O)[C@H](Cc2ccccc2)N(C)C(=O)C(NC(=O)OC(C)(C)C)C(C)C)c2ccc(OC)cc2)cc1 (some centres not stated) (Boc-[ξV][NMeF][ξNMeV][NMeV]P[NMeD](X15)[ξNMeA]-OH)	-20.9%
CN1C(c2ccco2)NC(=O)C12CCN(Cc1ccccc1)CC2 (configuration not stated)	15.2%
Cc1ccc(S(=O)(=O)OCC2CC=CCC2COC(=O)c2ccc([N+](=O)[O-])cc2)cc1 (configuration not stated)	12.1%
Cc1cnc(Br)c(Br)c1	3.45%
COC(=O)/C=C(/C=C1/C(C#N)=C(N)N(c2ccc(Cl)cc2)C1(C)/C(=C/C(=O)OC)C(=O)OC)C(=O)OC (configuration not stated)	2.5%
CCOc1ccccc1/C=C1\NC(=O)NC1=O	-35%
O=C1c2ccccc2C(=O)c2c(NCCNC(=O)C3CCCN3)ccc(NCCNC(=O)C3CCCN3)c21 (configuration not stated)	21.8%
COc1ccc([B-]23OCC[N+]2(CNC(=O)c2ccccc2O)CCO3)cc1 (configuration not stated)	13.9%
COCC(=O)C(C(C)=O)C(c1ccc2c(c1)OCO2)C(C(C)=O)C(=O)COC (configuration not stated)	-18.9%
C=CCNC(=O)N(CCCCC(NC(C)=O)C(=O)NCc1ccccc1)Cc1ccccc1 (configuration not stated)	-12.7%
CC(C)c1ccccc1OC(=O)NC1CCCCC1	7.25%
Cc1ccc(NC(=S)N2CCCCC2C)cc1C (configuration not stated)	12.7%
CC1C2c3ccccc3C(c3ccccc32)C1CN1C(CCO)COC1c1ccccc1 (configuration not stated)	-3.25%
CN1CCn2c(Br)ccc2C1=O	-1.55%
CCC(C)(C)C1CCCCC1OC(C)=O (configuration not stated)	2.55%
O=C(/C=C\c1ccc(Cl)cc1)c1ccccc1	15.3%
O=C1C(Br)=C(Br)C(=O)C2=C1C1c3ccccc3C2c2ccccc21	97.8% (active)
NC(N)=NS(=O)(=O)c1ccc(N)cc1	26.4%
CSC1(C)C(=O)Nc2ccc(C(F)(F)F)cc21 (configuration not stated)	-0.05%
O=C1OCC2Cc3ccccc3C(c3ccccc3)=C12 (configuration not stated)	-1.3%

Source: PubChem BioAssay (NCI)
